Measured values reported in PubChem BioAssay AID977607 (Broad Institute, 2014).
Hit rate of the full screen: of about 1,500 compounds, about 460 (31%) were called active. About 1% were inconclusive and are not listed.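 The calls were made as follows: active = curve reaches 40% activation over neutral controls at an AC40 no higher than the top valid tested concentration; inconclusive = no clear call, values can overlap the other calls; inactive = signal moving opposite to the expected increase, and the rest.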 A selection follows. Potency and affinity values are given separately.

Experiment: activators of glucose-dependent insulin secretion, dose response, cell-based, INS-1E, Gaussia luciferase, luminescence, cherry-pick, set 2 (AID 977607);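 also: 0% = median of the plate neutral control wells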
Details: INS-1E GLuc insulin secretion reporter, 2-3 h, hits give high values; at 35 µM, 100% = signal doubled over neutral wells unless noted

Max activation, inactive:
COc1cc(C(C(=O)NC2CCCC2)N(Cc2ccco2)C(=O)c2snc(C(N)=O)c2N)cc(OC)c1OC (stereo not drawn) 22.3% [at 0.015 µM, 100% = signal doubled over neutral wells]
COc1ccc(C2C3CCCCC3(O)CCN2C(=O)c2cccs2)cc1 (stereo not drawn) -22.1% [at 0.046 µM, 100% = signal doubled over neutral wells]
CC1CCC(NCCNC(=O)c2ccco2)CC1 (stereo not drawn) -20.4%
Cc1cc(Br)c2c(c1)C1(OCCO1)C(=O)N2 -12%
CC(=O)c1cccc(NC2c3ncccc3C(=O)N2Cc2ccco2)c1 (stereo not drawn) 50.6% [at 11 µM, 100% = signal doubled over neutral wells]
O=C1c2cccnc2C(Nc2ccc(F)c(Cl)c2)N1Cc1cccs1 (stereo not drawn) -13.1% [at 0.135 µM, 100% = signal doubled over neutral wells]
C=CCN1C(=O)CSc2ccc(C(=O)OCC)cc21 -11.5% [at 3.8 µM, 100% = signal doubled over neutral wells]
CCCN(Cc1nnc(-c2ccccc2Cl)o1)C(=O)c1cc2ccccc2o1 -17% [at 11 µM, 100% = signal doubled over neutral wells]
Cc1cc(C)cc(N(C(=O)C(F)(F)F)C(C(=O)NC2CCCCC2)c2cccs2)c1 (stereo not drawn) 37.1% [at 0.42 µM, 100% = signal doubled over neutral wells]
Cc1ccc(S(=O)(=O)N2CCN(C(=O)COC(=O)c3ccc(O)cc3)CC2)c(C)c1 -39.9%
N#CC1=C(N)Oc2n[nH]c(-c3ccc(F)cc3)c2C1c1cccnc1 (stereo not drawn) 43%
O=C(O)Cc1ccc(NS(=O)(=O)c2ccc3c(c2)OCCO3)cc1 -23.1% [at 0.0016 µM, 100% = signal doubled over neutral wells]
COc1ccc(S(=O)(=O)N(C)CC(=O)Nc2ccc3c(c2)OCCO3)cc1OC 41.6% [at 0.0016 µM, 100% = signal doubled over neutral wells]
O=C(N=C1SC2CS(=O)(=O)CC2N1c1ccc(F)c(Cl)c1)C1CC1 (stereo not drawn) -16.2% [at 0.046 µM, 100% = signal doubled over neutral wells]
Cc1ccc(NC(=O)c2cc(-c3ccccc3O)n[nH]2)cc1C 17.3%
Cc1cc2nc(-c3ccccc3O)[nH]c2cc1C -13.8% [at 0.42 µM, 100% = signal doubled over neutral wells]
O=C(c1cc(-c2ccc(F)cc2)nc2ccccc12)N1CCN(C2CCS(=O)(=O)C2)CC1 (stereo not drawn) -24.6% [at 0.0016 µM, 100% = signal doubled over neutral wells]
CC(=O)c1cccc(N(CC(=O)NC2CCCCC2)C(=O)Cn2nnc(-c3ccccc3)n2)c1 -24.8% [at 0.0016 µM, 100% = signal doubled over neutral wells]
CCOc1nc(-c2ccccc2)c2cc(Br)ccc2n1 13.2%
COc1ccc(C(=O)Nc2nnc(-c3ccco3)s2)cc1 -13.7% [at 0.135 µM, 100% = signal doubled over neutral wells]
NC(=O)C1CCN(C(=O)CCNS(=O)(=O)c2ccccc2F)CC1 14.1% [at 1.2 µM, 100% = signal doubled over neutral wells]
CCn1cc(C(=O)O)c(=O)c2cc(F)c(N3CCN(C(=S)NC(=O)c4cccc(C)c4)CC3)cc21 -20.5%
CCOc1ccc(CCNC(=O)COC(=O)c2cccc(N(C)C)c2)cc1OCC -44%
CC(C)CC(=O)Nc1cccc(-c2nc3ncccc3o2)c1 -18.2% [at 0.0016 µM, 100% = signal doubled over neutral wells]
COc1ccc(S(=O)(=O)N2CCCCC2)cc1NC(=O)C1CCCC1 -27.7% [at 0.135 µM, 100% = signal doubled over neutral wells]
CN1CCN(c2ccc(NC(=O)c3ccc(Oc4ccccc4)cc3)cc2)CC1 -14.3% [at 0.015 µM, 100% = signal doubled over neutral wells]
O=C(NCc1ccccc1)c1cccnc1Sc1ccccc1 14.4% [at 3.8 µM, 100% = signal doubled over neutral wells]
CCOCCCn1c(SCc2ccccc2)nnc1-c1ccncc1 27.1% [at 1.2 µM, 100% = signal doubled over neutral wells]
CNc1nc(-c2ccccc2)cc(-c2ccccc2)n1 -32.2%
CC(C)Cc1nc2n[nH]c(N)c2c2c1COC(C)(C)C2 33.4%
CCCCOc1ccc(SCCCN2CCOCC2)cc1 -17.1% [at 11 µM, 100% = signal doubled over neutral wells]
CC(=O)Oc1ccccc1C(=O)OCCN=C1NS(=O)(=O)c2ccccc21 -19.1% [at 0.046 µM, 100% = signal doubled over neutral wells]
CCOC(=O)c1cc(-c2ccc(Cl)s2)nc2c1c(C)nn2C 61.3%
N#Cc1cccnc1Nc1cccc(Cl)c1 31.6%
CCNC(=O)C1(C)CCCN1C(=O)c1cc(OC)c(OC)c(OC)c1 (stereo not drawn) -19.1% [at 0.135 µM, 100% = signal doubled over neutral wells]
CC(=O)Nc1ccc(Nc2nc(-c3c(C)nc4ccccn34)cs2)cc1 -20% [at 11 µM, 100% = signal doubled over neutral wells]
O=C(Nc1cccc(Cl)c1)Nc1nc(-c2ccc(Cl)cc2)cs1 -37.7% [at 11 µM, 100% = signal doubled over neutral wells]
Cc1ccc(-c2cc(C(=O)Nc3nn[nH]n3)c3ccccc3n2)c(C)c1 -12.2% [at 1.2 µM, 100% = signal doubled over neutral wells]
Cc1ccc2c(c1)C=CC(C#N)N2C(=O)c1ccccc1 (stereo not drawn) 36.1%
O=C(COc1nncc2ccccc12)NCC(F)(F)F 25.7%
Cc1ccc(C(OCC(O)CNCc2ccc(F)cc2)c2ccccc2)cc1 (stereo not drawn) 97.1%
CCOC(=O)CN1C(=O)[C@]2(OCCC=C[C@H]2C)c2ccccc21 33.6%
C1CCN(CCCNC2C3CC4CC(C3)CC2C4)C1 (stereo not drawn) -11.8% [at 0.0016 µM, 100% = signal doubled over neutral wells]
CCc1nc2c(nnn2Cc2ccc(F)cc2)c(=O)[nH]1 -16% [at 0.42 µM, 100% = signal doubled over neutral wells]
COc1ccc(-c2cc(-c3ccco3)[nH]c(=O)c2C#N)cc1OC -12.7% [at 3.8 µM, 100% = signal doubled over neutral wells]
COc1ccc(CC(=O)N2CCc3cc(OC)c(OC)cc3C2)cc1 20%
O=C(Nc1nnc(CCS(=O)(=O)c2ccc3ccccc3c2)s1)c1cccs1 -24% [at 0.015 µM, 100% = signal doubled over neutral wells]
O=C(Nc1ccc(NC(=O)c2cccs2)cc1)c1ccc(Br)o1 -18.3% [at 0.135 µM, 100% = signal doubled over neutral wells]
CC1(C)N=C(c2ccccc2)C(c2ccccc2)=N1 33.2%
CCOC(=O)Cn1nc(-c2ccccc2)c(-c2ccccc2)nc1=O -19.8% [at 0.005 µM, 100% = signal doubled over neutral wells]
Cc1ccc(-n2cc(CNCCCn3ccnc3C)c(-c3ccc(F)cc3)n2)cc1 -12.6% [at 1.2 µM, 100% = signal doubled over neutral wells]
CCOc1ncccc1C(=O)OCC(=O)NCCc1ccc(S(N)(=O)=O)cc1 -12.8% [at 0.046 µM, 100% = signal doubled over neutral wells]
CCOC(=O)c1cc(-c2ccncc2)nc2c1c(C)nn2-c1ccccn1 -16.4% [at 0.005 µM, 100% = signal doubled over neutral wells]
COc1ccc(S(=O)(=O)N(C)c2ccc(C(=O)N3CCCC3)cc2)cc1OC -12.8% [at 3.8 µM, 100% = signal doubled over neutral wells]
O=C(O)c1ccc(S(=O)(=O)N2CCC3(CC2)CC(=O)c2ccccc2O3)cc1 -16.3% [at 1.2 µM, 100% = signal doubled over neutral wells]
CCCN1C[C@@H](C)[C@@H](OC)CN(C)C(=O)c2ccc(NC(=O)c3cccc(F)c3)cc2OC[C@H]1C -15.7% [at 0.005 µM, 100% = signal doubled over neutral wells]
O=C(Nc1cccc(Cl)c1)c1cnn2cccnc12 29.7%
CCc1nc2ccc(C(=O)NCCCN3CCCC3=O)cn2c1N(CCC(C)C)CCN(C)C -19.8% [at 0.42 µM, 100% = signal doubled over neutral wells]
